Test [1] can be described thus: optical density shifts of acrAB sulA E. coli – strain DRC41, OD650, 48 h, E. coli filamentation inducer project, primary screen (AID 1152).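 Note: E. coli MC1000 strain DRC41 lacking acrAB efflux pump and sulA.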 Particulars: higher = more signal, called active from +8 up or from −8 down.
A short description of test [2]: probe aLefty1 binding on compound microarray – biochemical, small-molecule microarray, 635/667 nm fluorescence, primary screen (AID 1153).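 Note: score merges spot fluorescence with signal-to-noise ratio from the scanned slide images.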 Particulars: higher = more signal.
Test [3] in a line: plasmodial surface anion channel blockers, osmotic lysis – cell-based, P. falciparum Indochina, OD700, 1 h, primary screen (AID 1154). Particulars: P. falciparum Indochina infected RBC osmotic lysis, higher = more signal, called active from +8 up or from −8 down.
A short description of test [4]: plasmodial surface anion channel blockers, osmotic lysis – cell-based, P. falciparum Indochina, OD700, 2 h, primary screen (AID 1155).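 Note: lysis reports solute entry through the parasite surface anion channel PSAC.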 Particulars: P. falciparum Indochina infected erythrocytes, higher = more signal, called active from +8 up or from −8 down.
Test [5] in a line: changes in parasitized red cell lysis, either direction – P. falciparum Indochina, OD700, 3 h, PSAC antagonist project, primary screen (AID 1156). Particulars: P. falciparum-infected erythrocytes, osmotic lysis, higher = more signal, called active from +8 up or from −8 down.
Test [6] is described as follows: plasmodial surface anion channel blockers, osmotic lysis – cell-based, P. falciparum Indochina, OD700, 18 h, primary screen (AID 1157). Particulars: P. falciparum Indochina infected erythrocytes, osmotic lysis OD700, 18 h; higher = more signal, called active from +8 up or from −8 down.
Test [7] can be described thus: S6 kinase pathway phospho-S6 level changes – cell-based, A549, cytoblot, luminescence, serum-stimulated, primary screen (AID 1158).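 Note: serum-stimulated A549 lung adenocarcinoma cells; signal is phosphorylated S6 detected by cytoblot immunostaining with HRP secondary.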 Particulars: 5 h, higher = more signal.
Test [8] addresses NADPH oxidase 2 (Homo sapiens) (UniProt P04839). The experiment in a line: compounds shifting NOX2 Amplex Red fluorescence – cell-based, HEK293-NOX2, PMA-stimulated, NOX inhibitor project, primary screen (AID 1159). Note: test concentration not given here. Particulars: 45 min, higher = more signal, called active from +8 up or from −8 down.
Test [9] concerns the target NADPH oxidase 4 (Homo sapiens) (UniProt Q9NPH5). The experiment in a line: compounds shifting NOX4 Amplex Red fluorescence – cell-based, HEK293-NOX4, tetracycline-induced, NOX inhibitor project, primary screen (AID 1160). Particulars: HEK293-NOX4, Amplex Red H2O2 fluorescence, 45 min; higher = more signal, called active from +8 up or from −8 down.
Test [10] deals with NADPH oxidase 5 (Homo sapiens) (UniProt Q96PH1). Kind of test: compounds shifting NOX5 Amplex Red fluorescence – cell-based, HEK293-NOX5, NOX inhibitor project, primary screen (AID 1161). Particulars: HEK293-NOX5, ionomycin, 45 min, higher = more signal.
The nature of test [11]: compound effects on lung adenocarcinoma cell viability – A549, calcein-AM fluorescence, 48 h, basal, profiling panel (AID 1162). Note: test concentration not given here. Particulars: higher = more signal.
Test [12] can be described thus: compound effects on differentiated 3T3-L1 adipocyte viability – cell-based, 3T3-L1 adipocytes, calcein-AM fluorescence, 48 h, basal, profiling panel (AID 1163). Note: test concentration not given here. Particulars: 3T3-L1 adipocytes viability, higher = more signal.
Test [13] is described as follows: compound effects on hepatocellular carcinoma cell viability – HepG2, calcein-AM fluorescence, 48 h, basal, profiling panel (AID 1164). Note: test concentration not given here. Particulars: higher = more signal.
Test [14] in a line: compound effects on multiple myeloma cell viability – MM1S, calcein-AM fluorescence, 48 h, basal, profiling panel (AID 1165).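 Note: viability of MM1S multiple myeloma cells under basal unstimulated conditions; test concentration not given here.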 Particulars: higher = more signal.
A short description of test [15]: calcein-AM signal in unstimulated myeloma cells – cell-based, calcein-AM fluorescence, 48 h, PK04 Diversity Set, profiling panel (AID 1166).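 Note: cells grown under basal conditions without added stimulus; test concentration not given here.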 Particulars: RPMI8226 myeloma viability, higher = more signal.
Test [16] in a line: JC-1 mitochondrial signal, unstimulated HepG2 cells – cell-based, JC-1 fluorescence, 24 h, 100 nL compound, profiling panel (AID 1167). Note: test concentration not given here. Particulars: HepG2 mitochondrial potential, higher = more signal.
The nature of test [17]: JC-1 mitochondrial signal, unstimulated adipocytes – cell-based, JC-1 fluorescence, 3T3-L1 adipocytes, 24 h, 100 nL compound, profiling panel (AID 1168). Note: test concentration not given here. Particulars: JC-1 mitochondrial fluorescence, higher = more signal, called active from +8 up or from −8 down.
A short description of test [18]: JC-1 mitochondrial signal, unstimulated myeloma cells – cell-based, JC-1 fluorescence, RPMI8226, 24 h, 100 nL compound, profiling panel (AID 1169). Note: test concentration not given here. Particulars: JC-1 mitochondrial potential fluorescence, higher = more signal.
Test [19] is described as follows: JC-1 mitochondrial signal, unstimulated MM1S myeloma – cell-based, JC-1 fluorescence, 24 h, 100 nL compound, profiling panel (AID 1170). Note: test concentration not given here. Particulars: MM1S mitochondrial potential, higher = more signal.
Test [20] is described as follows: resazurin metabolic signal in A549 cells – cell-based, resazurin fluorescence, 24 h, PK04 Diversity Set, profiling panel (AID 1171). Note: test concentration not given here. Particulars: A549 viability, higher = more signal, called active from +8 up or from −8 down.

The source made the active and inactive calls.

Sequence of NADPH oxidase 5 (Homo sapiens) (Q96PH1 whole entry, looked up): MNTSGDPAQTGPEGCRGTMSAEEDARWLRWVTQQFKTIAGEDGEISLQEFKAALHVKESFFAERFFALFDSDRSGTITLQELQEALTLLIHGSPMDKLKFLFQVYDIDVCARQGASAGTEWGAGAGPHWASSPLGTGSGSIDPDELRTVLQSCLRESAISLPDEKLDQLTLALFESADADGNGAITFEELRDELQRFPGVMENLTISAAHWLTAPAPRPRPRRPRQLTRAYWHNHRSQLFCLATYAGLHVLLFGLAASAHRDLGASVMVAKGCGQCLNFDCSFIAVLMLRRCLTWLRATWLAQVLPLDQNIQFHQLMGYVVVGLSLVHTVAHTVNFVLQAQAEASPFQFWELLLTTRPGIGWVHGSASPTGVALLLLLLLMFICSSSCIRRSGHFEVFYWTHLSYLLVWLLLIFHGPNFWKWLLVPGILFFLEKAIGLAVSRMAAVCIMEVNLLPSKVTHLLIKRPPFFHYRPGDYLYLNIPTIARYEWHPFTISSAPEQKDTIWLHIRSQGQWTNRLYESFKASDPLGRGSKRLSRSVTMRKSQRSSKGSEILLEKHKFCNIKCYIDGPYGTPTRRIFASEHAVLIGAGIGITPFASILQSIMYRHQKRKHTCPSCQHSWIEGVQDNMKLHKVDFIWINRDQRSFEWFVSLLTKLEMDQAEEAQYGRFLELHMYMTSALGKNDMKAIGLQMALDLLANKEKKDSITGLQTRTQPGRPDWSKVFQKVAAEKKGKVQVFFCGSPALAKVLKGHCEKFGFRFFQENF
Sequence of NADPH oxidase 2 (Homo sapiens) (P04839 whole entry, looked up): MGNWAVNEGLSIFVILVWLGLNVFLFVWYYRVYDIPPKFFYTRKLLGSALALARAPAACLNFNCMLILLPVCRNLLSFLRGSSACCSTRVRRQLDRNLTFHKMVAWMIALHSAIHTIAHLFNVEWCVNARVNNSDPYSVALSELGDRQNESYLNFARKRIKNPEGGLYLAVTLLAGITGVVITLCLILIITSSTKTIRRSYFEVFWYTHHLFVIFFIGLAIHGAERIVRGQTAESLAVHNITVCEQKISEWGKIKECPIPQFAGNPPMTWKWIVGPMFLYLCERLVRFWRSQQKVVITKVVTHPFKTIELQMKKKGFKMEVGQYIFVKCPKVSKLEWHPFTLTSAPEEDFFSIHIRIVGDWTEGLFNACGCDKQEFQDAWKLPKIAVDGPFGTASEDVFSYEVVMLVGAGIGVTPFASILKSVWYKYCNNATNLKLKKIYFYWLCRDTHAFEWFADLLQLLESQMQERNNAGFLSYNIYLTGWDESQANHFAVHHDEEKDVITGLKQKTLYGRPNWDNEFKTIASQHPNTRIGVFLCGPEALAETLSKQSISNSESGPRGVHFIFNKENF
Sequence of NADPH oxidase 4 (Homo sapiens) (Q9NPH5 whole entry, looked up): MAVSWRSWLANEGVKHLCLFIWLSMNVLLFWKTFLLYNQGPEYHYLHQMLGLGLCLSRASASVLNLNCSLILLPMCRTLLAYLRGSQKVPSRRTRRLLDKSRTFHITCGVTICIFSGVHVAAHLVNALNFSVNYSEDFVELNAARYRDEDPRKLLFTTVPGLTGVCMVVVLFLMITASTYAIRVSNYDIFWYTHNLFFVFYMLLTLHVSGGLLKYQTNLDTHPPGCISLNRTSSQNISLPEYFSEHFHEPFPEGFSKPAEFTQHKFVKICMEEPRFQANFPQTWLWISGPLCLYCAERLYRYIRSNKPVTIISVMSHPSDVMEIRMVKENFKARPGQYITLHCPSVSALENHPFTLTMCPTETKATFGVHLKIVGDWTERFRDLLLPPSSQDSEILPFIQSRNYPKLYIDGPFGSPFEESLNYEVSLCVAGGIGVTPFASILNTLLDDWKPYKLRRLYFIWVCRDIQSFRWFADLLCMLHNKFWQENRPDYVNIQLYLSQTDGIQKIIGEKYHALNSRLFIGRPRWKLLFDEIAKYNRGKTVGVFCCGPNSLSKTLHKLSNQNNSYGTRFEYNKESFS

On to `CO[C@H]1COC(=O)CC=C[C@H](C)[C@@H](OC)COC(=O)[C@@H](C)NC(=O)CC=C[C@@H]1C`, for which the z-score in test [1] was 0.0321 (inactive); in test [3], -0.848 (inactive); in test [4] it was -0.863 (inactive); in [5], -0.372 (inactive); in test [6], -1.99 (inactive); in [7], 1.03. Besides, the z-score was -0.22 (inactive) in [8]; 0.403 (inactive) in [9]; -0.0966 in test [10]; 0.181 in test [11]; 0.0797 in test [12]; -1.72 in test [13]. For the same molecule, the z-score was -0.227 in [14]; 0.0777 in [15]; -0.0888 in test [16]; -1.76 (inactive) in test [17]; -0.244 in [18]; -0.582 in test [19]. The z-score in test [20] was 0.66 (inactive). Also, the composite z-score in [2] was -0.152.

Take `Cc1ccc(S(=O)(=O)OC[C@H]2CN3[C@H](c4ccc(Br)cc4)[C@@H](C)CC[C@H]3C(=O)O2)cc1`: the z-score in [1] was 0.399 (inactive); in test [3], 3.18 (inactive); in [4] it was 0.57 (inactive); in test [5], 0.896 (inactive); in test [6], 0.761 (inactive); in test [7], 0.0084. The z-score was 0.407 (inactive) in test [8]; 0.484 (inactive) in test [9]; -0.632 in test [10]; 0.602 in test [11]; -0.744 in [12]; 0.62 in test [13]. For the same molecule, the z-score in test [14] was -0.0638; in test [15], -0.75; in test [16] it was 0.914; in [17], 0.555 (inactive); in test [18], -0.103; in test [19], 0.222. Besides, in test [20], the z-score was 0.683 (inactive). The composite z-score in test [2] is -0.0501.

Consider `COC(=O)[C@@H]1CC[C@H](C)[C@@H](c2ccc(C)cc2)N1C(=O)c1ccc(C=NO[C@H](C)c2cn([C@H](CO)Cc3ccccc3)nn2)cc1`, for which the z-score was -0.25 (inactive) in [1]; 18.8 (active) in test [3]; 2.92 (inactive) in test [4]; 1.91 (inactive) in [5]; 1.25 (inactive) in [6]; -0.0872 in test [7]. The z-score is -0.0504 (inactive) in test [8]; -0.591 (inactive) in [9]; -1.71 in test [10]; 0.354 in test [11]; 0.747 in [12]; -1.31 in [13]. The z-score in test [14] is 0.005; in [15], -2.98; in [16], -0.701; in [17], -1.55 (inactive); in test [18] it was -0.041; in test [19] it was 0.697. For the same molecule, in [20], the z-score was -0.0166 (inactive). This molecule also displayed a composite z-score in [2] of 0.342.

Turning to `CC(C)=CCCC(C)=CCON=C1C[C@@H](O)[C@@H](O)[C@@H]2[C@@H]3C(=O)N(Cc4ccccc4)C(=O)[C@@H]3CC[C@@H]12`, the z-score in test [1] was -0.0866 (inactive); in test [3], 0.391 (inactive); in test [4], 0.239 (inactive); in test [5], 0.0336 (inactive); in test [6], -0.0646 (inactive); in test [7], -0.444. For the same molecule, the z-score in [8] was 0.0415 (inactive); in test [9], 0.836 (inactive); in test [10] it was -0.0355; in [11], 0.123; in test [12], -0.827; in [13], -1.45. The z-score in [14] is 0.732; in test [15], 0.107; in test [16], 0.786; in [17] it was 0.199 (inactive); in test [18], -0.11; in [19] it was -0.689. The z-score in test [20] was 0.708 (inactive). Moreover, the composite z-score in test [2] is -0.241.

As for `CO[C@H]1COC(=O)[C@H](C)NC(=O)CC=C[C@@H](C)[C@H](OC)COC(=O)[C@@H](OCc2ccccc2)C=C[C@@H]1C`, the z-score is 0.31 (inactive) in [1]; -0.352 (inactive) in test [3]; 0.101 (inactive) in test [4]; 0.912 (inactive) in test [5]; 0.378 (inactive) in test [6]; -0.191 in test [7]. The z-score in [8] is 1.18 (inactive); in [9], 0.332 (inactive); in test [10], -0.017; in test [11], 0.0192; in [12], 0.0912; in test [13], 0.645. Moreover, the z-score in test [14] was -0.144; in test [15] it was -0.646; in [16] it was 0.00399; in test [17] it was -0.29 (inactive); in test [18] it was -0.0466; in test [19] it was 0.474. In addition, the z-score in test [20] was 0.703 (inactive). Besides, in test [2], the composite z-score is -0.0544.

These data come from PubChem BioAssay.
